# Assay results as given in PMC12136788.
# Whole data set: some 24,000 sequences, median “enrichment r” near 0.99, cut for the highest 2% near 3.7. Not all results are given here.
# T1: UNK ZnF1-3 (human, UniProt Q9C0B0 31-174)
# T1 sequence: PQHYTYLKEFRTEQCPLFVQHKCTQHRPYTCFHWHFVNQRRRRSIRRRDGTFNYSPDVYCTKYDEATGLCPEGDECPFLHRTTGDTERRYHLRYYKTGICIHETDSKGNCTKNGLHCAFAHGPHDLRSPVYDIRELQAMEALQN
# B1: chr4:17845017:17845018:+_ENSG00000109805_ENST00000514176|hu_mus|hu_hu_hu_mus_False|1_58 (ssRNA)
# RNA: GGGAGUUCUACAGUCCGACGAUCGCUCUCUUAACUUGUAUCUUCAUUAAGGAACUCUGCAAGGUUAAGUUUACUUUUUCUAGUGCUAGCUGUUUUGGCUCGUCUGGGUAAUCUCAUCUUCAUUUCUGAUGGUGGUUUGGAACUCAACAGAGGAUUGAGCAUCA
# B2: chr6:146524949:146524950:-_ENSMUSG00000040250_ENSMUST00000032427|mus_hu|FALSE|FALSE (ssRNA)
# RNA: GGGAGUUCUACAGUCCGACGAUCCUGCCUGCAAGAUUCUGCCAUAUAAGGGCAGUGAUCCACAACAAACACUGUUUUAUGAGAUUCAGAAAAAAUCUUCAUUUUGUUUUAACUUUCGUGCCUGGUCCUGCAGUGAAAACGAACCAACAGAGGAUUGAGCAUCA
# B3: chr17:73774127:73774128:-_ENSG00000132475_ENST00000254810|hu_mus|motif|central (ssRNA)
# RNA: GGGAGUUCUACAGUCCGACGAUCUGACAAGACUCCCCACCACUUGUGAAUGUAAAACAUUUAAUUUAAAAAUGUUGAACACGGCAAUAUAUAAAAUAGCUAUUAUAAAUGCACAUAGUGUAUUCUAUAGCUGCCAGGUUUACUCAACAGAGGAUUGAGCAUCA
# B4: chr9:95013113:95013114:-_ENSG00000196305_ENST00000443024|hu_hu|hu_hu_hu_mus_False|68_108 (ssRNA)
# RNA: GGGAGUUCUACAGUCCGACGAUCCUCAGUGAGAAAAGGCGUGUAAGGGGCCAUCAGUCUGCACAGAGAAAGCAGAACACUGAACAGUGUCUCCAGAGCCAUGACACAGUCUUCCACCCCACUCUCACCCUUUAACCUCCUCCUCAACAGAGGAUUGAGCAUCA
# B5: chr8:41367971:41367972:+_ENSG00000147533_ENST00000520817|hu_hu|motif|central (ssRNA)
# RNA: GGGAGUUCUACAGUCCGACGAUCAAUAUACAGUAUUAUUCCUAUCAAAUUUUUUUCUCAUAAGUUAUAUUUAUAACAAAACGGUAAUUAAAAUAUUUUUUAUACCUGCUUAUUCCAUAUCCAGGGACACAGCGGGAACAUUUACAACAGAGGAUUGAGCAUCA
# B6: chr4:4237396:4237397:-_ENSG00000132406_ENST00000382753|hu_hu|motif|central (ssRNA)
# RNA: GGGAGUUCUACAGUCCGACGAUCUAAAACUUCACAUUAGGAAAUGCUAAAAACCCAGUAAUGUACAUAAUGAUAAAAUCGGAAGUGAUGAGAAAACAUAAAAUAUUUUCAUUUGGUCCUGUCACCUAACAAAACUAUCAUAAACAACAGAGGAUUGAGCAUCA
# B7: chr18:77696836:77696837:-_ENSMUSG00000025427_ENSMUST00000026494|mus_hu|FALSE|FALSE (ssRNA)
# RNA: GGGAGUUCUACAGUCCGACGAUCCCUCAGAGGAUACCGGCUGGGUGGGCUGAGGUUGUGGGAGGAGCGAGGGAGGAGGAAAGGCAGGUUCAUGAUGGAGAGGCAGGGUUGUGGUGGGGGCGGGGGGGUGCCAAGUGUAGCAAGCAACAGAGGAUUGAGCAUCA
# B8: chr8:35901500:35901501:-_ENSMUSG00000031529_ENSMUST00000033929|mus_mus|FALSE|FALSE (ssRNA)
# RNA: GGGAGUUCUACAGUCCGACGAUCUAUAUAACAUGAUCUGUCUUUGUGUGUGGGACAGCCUGUUCCUCCUCCAAUUCCAUAAACAUACUGAUUGCUUUUUGAGGAGUUUUCAGCAAAGUAAAUUCCAGCUCCAAACAUCCCUCCCAACAGAGGAUUGAGCAUCA
# B9: chr2:9728443:9728444:-_ENSG00000134308_ENST00000238081|hu_mus|motif|central (ssRNA)
# RNA: GGGAGUUCUACAGUCCGACGAUCCUGCAUCUCCUUCUUGCUUAUAUCAAACGCCUCUUGGUAGGCUCCUUGGGAAUUUUCGGUUGUUUGUUUUCGAUCAUCGCCACAAGCUACUUCAGCAAGAUACCGGAAAUAAUCUCCCUUCAACAGAGGAUUGAGCAUCA
# B10: 30602309_30602429_1961_3pUTR_ENSG00000107951_ENST00000263063|human|control|control (ssRNA)
# RNA: GGGAGUUCUACAGUCCGACGAUCCGCCACACUCCACAGCUGAUGUUUUAAUAAAGUGCCACUGAGUAUCAGACUGAUCAAACUGAAAACAUCCCAGAACUUCAGACCAGGUUAAGGGGGCCAAUGAGAAGAUCAUGAAAAGUGCAACAGAGGAUUGAGCAUCA
# B11: chr4:42003652:42003653:+_ENSG00000014824_ENST00000513699|hu_hu|motif|central (ssRNA)
# RNA: GGGAGUUCUACAGUCCGACGAUCGGUACCAAUAUAUGGAUGACUACAGGGAACCAUGUUUGAAAAGCUUCCAAAUGUCACGGAAUUCUGCCACUCCUGGCGGUCGCUGGGAUUACAGGCCGCCGCCCUGCAUCGCAGACGGAGCAACAGAGGAUUGAGCAUCA
# B12: 22790091_22790211_509_ncRNA_ENSMUSG00000026784_ENSMUST00000139472|mouse|control|control (ssRNA)
# RNA: GGGAGUUCUACAGUCCGACGAUCAUGACUGGAGUUUGAUGAAGAAAGAACUGACUACUCAGACACCUGUCUCCCCACCGUGUGUGACACACACUAUAAGUCCCUCAGUAAUGAUGACAAUGUCUUGUAUCCUCUUCAUUUUUACAACAGAGGAUUGAGCAUCA
# B13: chr2:202488911:202488912:-_ENSG00000155755_ENST00000286196|hu_mus|hu_hu_hu_mus_False|88_98 (ssRNA)
# RNA: GGGAGUUCUACAGUCCGACGAUCAUUGAAACAUUUUCAUAAUAUUGAGAGAUGUUUUCAGCAUUAUGUAACAAAAGCUCAAUUGUAAAUACAUGUAUCUUAUAAAAAUACACUUAAAAACACGAGUGGGGAGCGCAGGCGCCACAACAGAGGAUUGAGCAUCA
# B14: chr16:94690476:94690477:+_ENSMUSG00000040785_ENSMUST00000117648|mus_mus|motif|central (ssRNA)
# RNA: GGGAGUUCUACAGUCCGACGAUCAGAAAUGUAAUGUAUUCAAGGUUCACAUGUCUGUAUUUGCCACUGCCUACAGGUCACGGAAAAUACCUAGUUUUUGAAUAGUUUCUAAUACAGUUAGCUUGUUUUCAGGCCACAUUACAACAACAGAGGAUUGAGCAUCA
# B15: chr13:90237973:90237974:+_ENSMUSG00000012422_ENSMUST00000161568|mus_hu|FALSE|FALSE (ssRNA)
# RNA: GGGAGUUCUACAGUCCGACGAUCAAGCACAGGUACAUAUAAGCAGCAAGAUUACAGUCAAUAGACUCUGAAAAUUGAAAAUGGCAGACAUAGCGAGGCCGGCGAUGCCGCAGCCACAUCACCCUUCCGGGGCUCAGGCGGAAGCAACAGAGGAUUGAGCAUCA
# B16: chr1:163112212:163112213:-_ENSG00000143248_ENST00000313961|hu_hu|hu_hu_hu_mus_False|1_58 (ssRNA)
# RNA: GGGAGUUCUACAGUCCGACGAUCUUUUAUUAUCAGUAAGAGUGAGUUACAUACUAGGCAAAGUAUUGGAUACAAUAUUCUAAAGAUAAACACUAUUGGUCCAGAAUUUAAAACUUUAUGAGCGAAGUGCUGGCACAGGAUUUACAACAGAGGAUUGAGCAUCA
# B17: chr7:7679991:7679992:-_ENSG00000106399_ENST00000396682|hu_hu|hu_hu_hu_mus_False|48_88 (ssRNA)
# RNA: GGGAGUUCUACAGUCCGACGAUCUGGGAUGAAUCUUUUCCAGCUUCCCUACGAAGCACACGGGCCGGUCGAUAUACUGUGGUAACAUGCCGGCGUUGACGCGCGCUUUGGGGAGCUGCAUUAUGUCCUCCAUGAUUCUGCCGCCAACAGAGGAUUGAGCAUCA
# B18: chr9:56909451:56909452:+_ENSMUSG00000032290_ENSMUST00000034832|mus_hu|motif|central (ssRNA)
# RNA: GGGAGUUCUACAGUCCGACGAUCCAUAAGUGCACACACACACACACACAGAAUGACAGAAAGGACUGGAAUACACGCCCGGCUUAUAAACGUGCUUGGCACUCAGGACGAUCUCUAGAAUAUGUAACUUGGUCAAGCUCUCUGCAACAGAGGAUUGAGCAUCA
# B19: 62695852_62700603_289_3pUTR_ENSMUSG00000042211_ENSMUST00000048688|mouse|control|control (ssRNA)
# RNA: GGGAGUUCUACAGUCCGACGAUCAGCUUCCGAGAGAGGCAUUCCAUGCACAUGAUGUCCUGUAGUGGCAGGUACCUGAAGAUAUGACAGAGCACUUCAUGUGACAGCUGGUUCAUGUAGUCCUUCUCUUCAUCGGCUGUCAUUCAACAGAGGAUUGAGCAUCA
# B20: chr7:151048522:151048523:+_ENSG00000013374_ENST00000566856|hu_mus|hu_hu_hu_mus_True|58_78 (ssRNA)
# RNA: GGGAGUUCUACAGUCCGACGAUCCUGUUUCUUAUUUAUUACGAUCUUGAUGUAAUUUUCUUGAAGUCCGAAAGUUUCAGCUAUUUUACACCUCAGGUCUCUACCAGUGACAUGCAAGCGGGUCUCCAACAAGCUUUUCUUAUCCAACAGAGGAUUGAGCAUCA
# B21: chr14:78183846:78183847:+_ENSG00000119705_ENST00000557342|hu_hu|hu_hu_hu_mus_False|18_108 (ssRNA)
# RNA: GGGAGUUCUACAGUCCGACGAUCUCUGUCUCAAAAAUCUUCAUCAGAUGUUUGAGCUCCGUGCAAAGCCUUUGCUCUUUGAGCUUGAACGUGGAUCUAUGGGAGGGAAAGCACUGUAUUUUCCUGUAAUUUUUUUUUUAAAGACAACAGAGGAUUGAGCAUCA
# B22: chr1:220276048:220276049:+_ENSG00000067704_ENST00000302637|hu_hu|hu_hu_hu_mus_True|78_108 (ssRNA)
# RNA: GGGAGUUCUACAGUCCGACGAUCGCAAACAGCUUCAUUGGCGGGAAUUGUCCAAGGUUGUGUGGUCCAAACUAAAACGCUAACAGGGGAUGAGGCAUCUGUAAGAGACUCCAACUUCGGAGGAGGUCUCAGGAGGGGGAAUCUCAACAGAGGAUUGAGCAUCA
# Molecular target: T1, UNK ZnF1-3
# Experiment: nsRBNS (natural sequence RNA bind-n-seq); RBNS binding buffer (assumed for nsRBNS): 25 mM Tris pH 7.5, 150 mM KCl, 3 mM MgCl2, 0.01% Triton X-100, 500 ug/ml BSA, 20 U/ml SUPERase-In, 4 C; UNK is unkempt and MSI1 is Musashi-1; names of the RNAs are library labels; protein concentration not given here; high values mean tight binding
row,Binder,binding signal [enrichment R]
1,B1,0.331
2,B2,1.02
3,B3,1.13
4,B4,1.61
5,B5,1.27
6,B6,1.05
7,B7,3.07
8,B8,1.03
9,B9,0.873
10,B10,2.32
11,B11,1.6
12,B12,0.985
13,B13,0.63
14,B14,0.656
15,B15,1.37
16,B16,1.29
17,B17,0.421
18,B18,1.4
19,B19,1.2
20,B20,0.64
21,B21,1.24
22,B22,1.64
